Results from ChEMBL document CHEMBL1961873, “Compounds: GSK PKIS; Assays: Nanosyn kinase panel” (2012).

Each compound was assayed against Hepatocyte growth factor receptor (Homo sapiens) (UniProt P08581). Details: at 1 µM.
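Further: each value is an averaged inhibition figure for MET, taken as the mean across measurements.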

Hepatocyte growth factor receptor (Homo sapiens), sequence (P08581 whole entry): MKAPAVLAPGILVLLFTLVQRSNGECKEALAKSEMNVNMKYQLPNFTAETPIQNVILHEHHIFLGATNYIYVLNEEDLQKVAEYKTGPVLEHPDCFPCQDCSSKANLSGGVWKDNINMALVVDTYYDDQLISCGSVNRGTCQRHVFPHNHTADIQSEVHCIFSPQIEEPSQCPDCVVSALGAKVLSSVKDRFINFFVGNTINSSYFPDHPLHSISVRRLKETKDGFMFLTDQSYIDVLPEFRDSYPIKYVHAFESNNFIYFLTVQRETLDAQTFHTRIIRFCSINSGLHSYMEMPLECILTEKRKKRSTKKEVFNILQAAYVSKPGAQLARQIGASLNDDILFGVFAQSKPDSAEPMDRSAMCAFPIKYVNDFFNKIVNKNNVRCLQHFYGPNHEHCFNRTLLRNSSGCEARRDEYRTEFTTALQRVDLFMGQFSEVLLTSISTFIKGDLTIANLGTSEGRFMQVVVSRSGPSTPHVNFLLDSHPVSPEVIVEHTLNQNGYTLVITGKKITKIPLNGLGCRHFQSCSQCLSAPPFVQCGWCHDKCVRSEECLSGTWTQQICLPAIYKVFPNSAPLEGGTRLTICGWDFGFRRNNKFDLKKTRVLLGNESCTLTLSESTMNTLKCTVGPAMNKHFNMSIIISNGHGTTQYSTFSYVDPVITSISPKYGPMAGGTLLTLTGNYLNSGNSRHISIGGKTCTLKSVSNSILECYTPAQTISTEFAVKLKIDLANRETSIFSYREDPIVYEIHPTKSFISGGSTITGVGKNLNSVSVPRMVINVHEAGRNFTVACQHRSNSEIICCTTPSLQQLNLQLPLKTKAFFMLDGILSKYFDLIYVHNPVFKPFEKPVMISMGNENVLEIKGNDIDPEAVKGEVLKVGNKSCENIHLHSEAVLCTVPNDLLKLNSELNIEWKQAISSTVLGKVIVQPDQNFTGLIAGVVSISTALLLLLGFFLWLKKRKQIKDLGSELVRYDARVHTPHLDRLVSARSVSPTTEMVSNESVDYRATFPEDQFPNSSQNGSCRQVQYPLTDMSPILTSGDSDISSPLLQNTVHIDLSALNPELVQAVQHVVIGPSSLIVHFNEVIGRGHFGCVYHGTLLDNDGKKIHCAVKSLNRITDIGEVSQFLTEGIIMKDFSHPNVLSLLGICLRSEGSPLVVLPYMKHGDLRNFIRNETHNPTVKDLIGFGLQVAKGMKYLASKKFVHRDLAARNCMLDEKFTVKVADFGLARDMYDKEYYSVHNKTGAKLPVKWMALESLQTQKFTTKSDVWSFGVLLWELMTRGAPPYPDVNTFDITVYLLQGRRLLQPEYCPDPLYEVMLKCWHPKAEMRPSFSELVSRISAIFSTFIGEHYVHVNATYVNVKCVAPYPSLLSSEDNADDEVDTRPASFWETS

SMILES | inhibition
FC(F)(F)c1cccc(-c2nn3ncccc3c2-c2ccnc(Nc3ccc4c(c3)OCCO4)n2)c1 | 5.36%
O=C(Nc1n[nH]c2cc(-c3ccc(F)cc3)ccc12)C1CC1 | 0.71%
CN1CCC(n2cnc(-c3ccc(F)cc3)c2-c2ccnc(N)n2)CC1 | 0.93%
COc1ccc(-c2cc(-c3c[nH]nc3-c3ccccn3)ccn2)cc1 | 3.52%
COc1ccc(CNC(=O)c2ccc(-c3cc(-c4nnc(C)o4)ccc3C)cc2)cc1 | 10.3%
CCN(CC)S(=O)(=O)c1ccc(OC)c(Nc2ncc(-c3ccccc3)o2)c1 | 4.3%
CCOc1ccc2c(-c3ccnc(Nc4cccc(C(F)(F)F)c4)n3)cnn2n1 | 3.51%
COc1cccc(-c2c[nH]c3c(N/N=C/c4ccncc4)ncnc23)c1 | 27.3%
COc1cccc(-n2ncc3c(N/N=C/c4ccc(F)cc4)ncnc32)c1 | 16.6%
NS(=O)(=O)c1ccc(N/N=C2\C(=O)Nc3ccc4ncccc4c32)cc1 | 19.4%
Nc1nc(-c2ccc(F)cc2)c(-c2ccc3ncccc3n2)s1 | 10.1%
CNC(=O)c1cncc(/C=C/c2ccccc2Cl)c1 | 4.48%
COc1cc2c(cc1Nc1nc(Nc3ccsc3C(N)=O)c3cc[nH]c3n1)N(C(=O)CN(C)C)CCC2(C)C | 23.1%
Fc1cccc(COc2ccc(Nc3ncnc4sc(-c5ccco5)cc34)cc2Cl)c1 | 4.96%
COc1ccc2[nH]c3c4[nH]c5ccc(OC)cc5c4c4c(c3c2c1)C(=O)NC4=O | 19.8%
CNC(=O)c1cc(-c2ccc(F)cc2)cc(-c2ccc(S(=O)(=O)N3CCCC3)cc2)c1N | 5.04%
Nc1nc(-c2cccc(Cl)c2)c(-c2ccc3ncccc3n2)s1 | 7.33%

SMILES | inhibition
CCn1c(-c2nonc2N)nc2c(C#CC(C)(C)O)nc(OC[C@H](N)c3ccccc3)cc21 | 1.76%
COc1cc(/C=N/Nc2ncnc3[nH]ncc23)ccc1O | 14.9%
CC(=O)Nc1cccc(C#Cc2cncnc2Nc2ccc(OCc3cccc(F)c3)c(Cl)c2)c1 | 1.83%
N#Cc1c(NC(=O)c2ccc(F)cc2)sc2c1CCCC2 | 2.01%
Cc1cccc(Nc2ncc(-c3ccccc3)o2)c1 | 2.78%
O=C(O[C@H]1CN[C@H](C#Cc2cc3ncnc(Nc4ccc(Cc5ccccc5)cc4)c3s2)C1)N1CCOCC1 | 4.56%
COC(=O)c1sc(-n2cnc3cc(OC)c(OC)cc32)cc1OCc1ccccc1C(F)(F)F | 6.35%
CN1CCC(n2cnc(-c3ccc(F)cc3)c2-c2ccnc(Nc3ccccc3)n2)CC1 | 9.59%
CNC(=O)c1cccc(C#Cc2cncnc2Nc2ccc(OCc3cccc(F)c3)c(Cl)c2)c1 | 5.11%
CS(=O)(=O)CCNCc1ccc(-c2ccc3ncnc(Nc4ccc(OCc5ccccc5)c(C(F)(F)F)c4)c3c2)o1 | 5.8%
Nc1ncc(-c2cccc(S(N)(=O)=O)c2)c2scc(-c3ccc(F)c(Cl)c3)c12 | 3.25%
CC(C)(CO)CNC(=O)c1ccc2c(c1)/C(=N/Nc1ccc(S(N)(=O)=O)cc1)C(=O)N2 | 9.33%
CCCN1CCC(c2ccc(Nc3nc(Nc4cc(F)ccc4C(N)=O)c4cc[nH]c4n3)c(OC)c2)CC1 | 22.9%
CCn1c(-c2nonc2N)nc2cnc(Oc3cccc(NC(=O)c4ccc(N(C)C)cc4)c3)cc21 | -4.37%
Fc1ccc(-c2nn3ccccc3c2-c2ccncc2)cc1 | 3.37%
COc1ccc(-c2oc3ncnc(N)c3c2-c2ccc(NC(=O)Nc3cc(C(F)(F)F)ccc3F)cc2)cc1 | 63.2%
